Reference: ChEMBL document CHEMBL4303122, “Identification of potential treatments for COVID-19 through artificial intelligence-enabled phenomic analysis of human cells infected with SARS-CoV-2” (2020)
The full ranking holds about 1,600 compounds; the median of “Hit score” is about 0.13, and the highest 2% start at about 0.46. The sample as a whole holds a higher share of the highest values than the screen did.

Each compound was assayed on SARS-CoV-2 (assay: Antiviral activity against SARS-CoV-2 (USA-WA1/2020 strain) measured by imaging in HRCE cells at MOI 0.4 after 96 hrs (reported as hit score from 0-1 for on-disease vs off-disease activity: scores >0.6 considered hits)).
Assay type: functional, Homo sapiens

SMILES	Hit score
CO/N=C(\C(=O)N[C@@H]1C(=O)N2C(C(=O)OCOC(=O)C(C)(C)C)=C(C)CS[C@H]12)c1csc(N)n1	0.2495
CCCCCCOC(=O)CCC(=O)CN [HEXAMINOLEVULINATE]	0.1128
CC(C)NC[C@@H](O)COc1cccc2ccccc12 [DEXPROPRANOLOL]	0.4686
Cc1ccc2c(Cl)cc(Cl)c(O)c2n1 [CHLORQUINALDOL]	0.2863
Sc1ncnc2nc[nH]c12 [MERCAPTOPURINE ANHYDROUS]	0.2212
COc1cccc(Nc2c(C(N)=O)cnc3c(C)cc(S(=O)(=O)c4cccc(C(=O)N(C)C)c4)cc23)c1 [GSK-256066]	-0.006373
CC(C)(C)C(=O)OCC(=O)[C@H]1CC[C@H]2[C@@H]3CCC4=CC(=O)CC[C@]4(C)[C@H]3CC[C@]12C [DESOXYCORTICOSTERONE PIVALATE]	0.2223
Cc1nc(NC(=O)N2CCC[C@H]2C(N)=O)sc1-c1ccnc(C(C)(C)C(F)(F)F)c1 [ALPELISIB]	0.6194
CC(C)(CO)c1cc2cc(NC(=O)C3(c4ccc5c(c4)OC(F)(F)O5)CC3)c(F)cc2n1C[C@@H](O)CO [TEZACAFTOR]	0.1873
CN1[C@@H]2CC[C@H]1C[C@@H](OC(=O)[C@H](CO)c1ccccc1)C2 [HYOSCYAMINE]	0.0469
C[C@H](O)[C@H](O)[C@H]1CNc2nc(N)[nH]c(=O)c2N1 [SAPROPTERIN]	0.04545
CN[C@@H](C)[C@H](O)c1ccccc1.Cl [EPHEDRINE HYDROCHLORIDE]	0.3718
CCCCc1nc(C)c(CC(=S)N(C)C)c(=O)n1Cc1ccc(-c2ccccc2-c2nnn[nH]2)cc1	0.1262
O=C1[C@H]2CCCC[C@H]2C(=O)N1CCCCN1CCN(c2nsc3ccccc23)CC1 [PEROSPIRONE]	0.1455
CC[C@]1(O)C[C@H]2CN(CCc3c([nH]c4ccccc34)[C@@](C(=O)OC)(c3cc4c(cc3OC)N(C=O)[C@H]3[C@@](O)(C(=O)OC)[C@H](OC(C)=O)[C@]5(CC)C=CCN6CC[C@]43[C@@H]65)C2)C1 [VINCRISTINE]	0.4904
Cc1cc(-c2ccc(/N=N/c3ccc4c(S(=O)(=O)[O-])cc(S(=O)(=O)[O-])c(N)c4c3O)c(C)c2)ccc1/N=N/c1ccc2c(S(=O)(=O)[O-])cc(S(=O)(=O)[O-])c(N)c2c1O.[Na+].[Na+].[Na+].[Na+] [EVANS BLUE]	0.2486
CC1(C)S[C@@H]2[C@H](NC(=O)[C@H](NC(=O)N3CCN(S(C)(=O)=O)C3=O)c3ccccc3)C(=O)N2[C@H]1C(=O)O [MEZLOCILLIN]	0.1621
CCN(CC)C(=O)Nc1ccc(OCC(O)CNC(C)(C)C)c(C(C)=O)c1 (stereo not drawn) [CELIPROLOL]	0.5089
CC(SC(=O)c1cccs1)C(=O)NCC(=O)O (configuration not stated) [STEPRONIN]	0.2404
O=C(O)CCC/C=C\CC1C(O)CC(O)C1/C=C/C(O)COc1cccc(Cl)c1 (configuration not stated) [CLOPROSTENOL]	-0.03107
COC(=O)N[C@H](C(=O)N1CCC[C@H]1c1ncc(-c2ccc(-c3ccc(-c4cnc([C@@H]5CCCN5C(=O)[C@@H](NC(=O)OC)C(C)C)[nH]4)cc3)cc2)[nH]1)C(C)C	-0.06011
CC(C)Cc1ccc(C(C)C(=O)OCc2ccccn2)cc1 (configuration not stated) [IBUPROFEN PICONOL]	0.1126
CCCN1CC(NS(=O)(=O)N(CC)CC)CC2Cc3c(O)cccc3CC21 (configuration not stated) [QUINAGOLIDE]	0.09123
CCC(=O)NC[C@@H]1C[C@H]1c1cccc2c1CCO2 [TASIMELTEON]	0.1536
CC(C)(C)NC[C@H](O)COc1cccc2c1CCCC2=O [LEVOBUNOLOL]	0.1851
CC[C@]12CCCN3CCc4c(n(c5ccccc45)C(=O)C1)[C@@H]32 [VINBURNINE]	0.1621
CC(CCC(=O)O)[C@H]1CCC2C3C[C@H](O)[C@@H]4C[C@H](O)CC[C@]4(C)C3CC[C@@]21C (some centres not stated)	0.1858
